# Compounds with a hit are over-represented: about 9.4% of the library has one in this group of screens.
# HTT cytoprotect: qHTS Multiplex Assay to Identify Dual Action Probes in a Cell Model of Huntington: Cytoprotection (ATP). PC12 HTT-Q103 induced, cytoprotection, ATP luminescence, 40 h. Potency, µM (doses to about 56.4 µM), inactives show cytoprotection (ATP increase), most hits filed as activators. hit rate 0.14% among 230,000. AID 1471, 2008; note: potency is the fitted concentration of half-maximal effect; % of control where 0% means no effect; nearly all actives have a fitted effect of over 45% in size
#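 Readout: ATPlite luminescence (ATP level). Model: stable PC12, inducible Htt exon1 Q103-GFP. Inducer: tebufenozide, 100 nM final. Compounds: dose series. No G418 in medium.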
# IMPase cell inh: qHTS Assay for Identifying the Cell-Membrane Permeable IMPase Inhibitors. Inositol monophosphatase 1 (Rattus norvegicus), P97697. CHO-M1 cells, IP1 accumulation, HTRF TR-FRET ratio. inhibition (IP1 accumulation), % at 46.1 µM. 120,000 tested, under 10 active; active = well fitted curve in the direction sought with a large enough effect in the signal ratio, not every such curve was filed as active; inconclusive = small, poorly fitted or top-dose-only effect, or a change in a side signal; inactive = no such curve, though single readings can be large or run the other way; the % refers to the signal ratio;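 note: cells stimulated with carbachol in lithium chloride buffer; plate controls were DMSO basal wells for no effect and reference inhibitor wells for full effect; higher means more IMPase inhibition seen as more IP1 and lower FRET ratio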
#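 Measured: the HTRF emission ratio (665/620 nm) plus the 620 nm donor channel, each fitted to the Hill equation to give AC50. Cells were CHO-M1 given compounds up to 46 uM and a 30 min carbachol stimulation at 37C.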
# IMPase Li inh: qHTS Assay for Identifying the Cell-Membrane Permeable IMPase Inhibitors: Potentiation with Lithium. AID 1457, 2008. Potency, µM (highest dose often 59.4 µM), inactives show top-dose activity, negative = IMPase inhibition, most hits filed as inhibitors. CHO-M1 cells, IP1 TR-FRET (IP-One), carbachol + lithium. hit rate 0.35% among 210,000;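 note: IP1 builds up when IMPase is blocked and the TR-FRET signal falls; potency is the fitted concentration of half-maximal effect; plate controls were basal vehicle for no effect and high inhibitor control for full effect; nearly all actives have a fitted effect of over 50% in size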
#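 Concentration–response in CHO-M1 cells, lithium-potentiated; 30 min at 37C. IP1 detected by competitive TR-FRET after 10 min lysis at RT. Hill-fitted AC50.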
# HTT aggregate: qHTS Multiplex Assay to Identify Dual Action Probes in a Cell Model of Huntington: Aggregate Formation (GFP). hit rate 1.1% among 220,000. AID 1688, 2009. Potency, µM (series often up to 46.1 µM), for inactives: at the top dose activity change, negative = inhibition, usual class: inhibitors. PC12 HttQ103-GFP aggregates, Acumen cytometry, 40 h; note: potency is the fitted concentration of half-maximal effect; % is set by controls: 0 for no effect and ±100 for the full control effect; nearly all actives have a fitted effect of over 60% in size
#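 Steps: seed 1500 PC12 HTTQ103-GFP cells/well; add tebufenozide, 100 nM final; add compound titration; add ATPLite reagent; quantify GFP aggregates by laser scanning cytometry.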
# HPGD block: qHTS Assay for Inhibitors of HPGD (15-Hydroxyprostaglandin Dehydrogenase). 15-hydroxyprostaglandin dehydrogenase [NAD(+)] (Homo sapiens), P15428. purified HPGD, NADH fluorescence kinetic, PGE2 substrate. Potency, µM, inactives show top-dose activity change, negative = inhibition, usual class: inhibitors. hit rate 4.3% among 150,000; active = well fitted inhibition curve with a large enough effect, not every such curve was filed as active; inconclusive = small, poorly fitted or top-dose-only effect, or another doubt; inactive = no such curve, though single readings can be large or run the other way; note: potency is the fitted concentration of half-maximal effect; % is set by controls: 0 for no effect and ±100 for the full control effect
# Target sequence (P15428 whole entry, looked up): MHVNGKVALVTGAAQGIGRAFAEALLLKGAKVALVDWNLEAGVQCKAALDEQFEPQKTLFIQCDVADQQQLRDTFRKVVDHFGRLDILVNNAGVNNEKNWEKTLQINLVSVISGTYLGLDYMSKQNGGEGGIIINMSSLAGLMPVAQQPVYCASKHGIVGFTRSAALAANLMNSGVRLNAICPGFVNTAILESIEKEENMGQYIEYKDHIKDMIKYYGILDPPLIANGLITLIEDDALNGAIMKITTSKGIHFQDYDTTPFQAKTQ
#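 NADH formation kinetics: reaction with 30 uM PGE2 and 1 mM NAD+ (final), 20 nM enzyme, Tris-HCl pH 8 with Tween 20, after 15 min compound preincubation at room temperature. Fluorescence change, last versus first of five reads.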
# ALDH1A1 block: qHTS Assay for Inhibitors of Aldehyde Dehydrogenase 1 (ALDH1A1); Purified ALDH1A1, NADH fluorescence, propionaldehyde substrate; AID 1030, 2008; hit rate 7.3% among 220,000; Aldehyde dehydrogenase 1A1 (Homo sapiens), P00352; Potency, µM (series often up to 75.3 µM), inactives show at the top dose activity, negative = inhibition, usual class: inhibitors; active = well fitted inhibition curve with a large enough effect, not every such curve was filed as active; inconclusive = small, poorly fitted or top-dose-only effect, or another doubt; inactive = no such curve, though single readings can be large or run the other way;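 note: potency is the fitted concentration of half-maximal effect; plate controls were no enzyme wells and a reference inhibitor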
# Target sequence (P00352 whole entry, looked up): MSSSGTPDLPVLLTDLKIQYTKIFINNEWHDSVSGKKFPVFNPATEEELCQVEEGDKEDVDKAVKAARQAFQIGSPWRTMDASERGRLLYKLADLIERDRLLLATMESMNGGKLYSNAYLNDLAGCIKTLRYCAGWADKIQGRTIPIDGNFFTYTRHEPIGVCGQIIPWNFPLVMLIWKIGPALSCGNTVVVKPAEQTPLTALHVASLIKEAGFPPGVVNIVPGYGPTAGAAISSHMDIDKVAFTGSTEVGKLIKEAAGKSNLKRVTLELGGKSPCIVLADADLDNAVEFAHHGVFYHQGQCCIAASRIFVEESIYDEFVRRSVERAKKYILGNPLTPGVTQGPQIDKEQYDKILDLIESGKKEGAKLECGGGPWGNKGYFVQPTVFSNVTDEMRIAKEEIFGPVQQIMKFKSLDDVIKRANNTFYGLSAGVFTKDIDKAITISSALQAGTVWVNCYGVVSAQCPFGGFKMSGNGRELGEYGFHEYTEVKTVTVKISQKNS
# An asterisk follows results filed as active; ? = inconclusive; / = not tested or not shown; [ ] = dose if it differs, or a comment. Unless noted, calls come from the whole dose curve; as a rule, active = well fitted curve in the direction sought with a large enough effect; inconclusive = small, poorly fitted or top-dose-only effect, or another doubt; inactive = no such curve, though single readings can be large; an effect the other way counts as inactive or inconclusive.
SMILES,HTT cytoprotect,IMPase cell inh,IMPase Li inh,HTT aggregate,HPGD block,ALDH1A1 block
Cc1nn(Cc2ccccc2Cl)c(C)c1NC(=O)CCCn1nc(C)c([N+](=O)[O-])c1C,3.4%,7.4,-13.0%[38.3 µM],-4.4%,-8.8%,15.8µM*
CC(C)C[C@@H](CC(=O)N[C@@H](CCC(=O)O)CC(=O)O)NC(=O)[C@@H]1CNCC[C@H]1NC(=O)C[C@@H](NC(=O)C[C@H](CO)NC(=O)[C@@H]1CNCC[C@H]1N)C(C)C,-2.4%[1.9 µM],/,14.1%,/,-1.0%,-1.8%
O=C(O)c1ccc(COc2ccc(CO)cc2Cl)cc1,-18.6%,8.4,35.5%[38.3 µM],-7.6%,15.8µM*,14.6%
CC(C)CCCC(C)CCCC(C)CCCCC(C)CCCC(C)CCCC(C)C (configuration not stated),-28.5%,/,/,1.6%,/,/
Nc1nc2c(ncn2[C@@H]2O[C@H](CO)[C@@H](O)[C@H]2O)c(=O)[nH]1,-3.2%[1.9 µM],0.6,10.4%,/,-1.2%,0.1%
O=C(NC(=S)N1CCc2ccccc21)C1CCC1,-27.0%,/,-4.6%,9.0%[9.22 µM],/,?
Cc1ccsc1CN1CC(=O)N(c2c(C)cccc2C)C1=S,-21.9%,/,-3.3%,-0.5%,/,5.9%
COc1cc(NC(=O)c2cc3c(C)nc4ccccc4c3o2)cc(OC)c1OC,-4.3%,16.1,11.6%[38.3 µM],?,-11.0%,11.1%
Cc1ccc2[nH]c(=O)c(CN(CCCO)S(=O)(=O)c3c(C)ccc4nsnc34)cc2c1,-25.7%[10 µM],2.0,21.7%[38.3 µM],12.5%,-9.4%,12.6µM*
COc1ccc(CCC(=O)NCCc2cn3c(C)csc3n2)cc1,-4.0%,-8.2,1.5%[38.3 µM],-2.9%,-6.2%,17.8µM*
Cc1cc(C(=O)NC2CCCCC2)on1,17.6%[10 µM],/,/,-11.3%[9.22 µM],/,/
CC(=O)OC[C@@H]1O[C@H](C/C=N\OC[C@@H](C)[C@H](OCc2ccccc2)C(C)C)C=C[C@@H]1OC(C)=O,0.2%[10 µM],/,/,/,/,3.8%[13.5 µM]
CC(=O)N1N=C(c2ccco2)CC1c1cccs1 (configuration not stated),4.8%[10 µM],-6.6[1.84 µM],12.3%[38.3 µM],?,-14.9%,3.55µM*
Cn1nccc1C(=O)NC(=S)Nc1sc2c(c1C#N)CCCCC2,-26.8%,-1.3,-1.1%[38.3 µM],16.6%,-6.2%,?
CC(=O)O/N=C1\C(=O)N(Cc2ccc(C)cc2)c2ccccc21,29.3%[10 µM],/,-1.9%,-4.7%,/,?
CCNc1ncc2nc(-c3ccc(F)cc3)c(=O)n(-c3ccc(OC)cc3)c2n1,-29.9%,/,-6.7%,/,/,?
CC1(C)Cc2nc3sc4c(SCC(=O)NCc5ccccc5)ncnc4c3cc2CO1,-119.1%,4.3,?,34.2%,-24.8%,7.94µM*
CC1CCCN(C(=O)Cc2ccc(F)cc2)C1 (configuration not stated),6.5%,-5.2,23.1%[38.3 µM],-4.8%,-25.1%,?
CCOc1ccc(NC(=O)Nc2cc(OCC(F)(F)F)cc(OCC(F)(F)F)c2)cc1,6.6%[10 µM],/,19.5%,-6.2%,-14.9%,-2.9%
COCCNC(=O)c1ccc(Cn2c(=S)[nH]c3cc4c(cc3c2=O)OCO4)cc1,-21.7%,1.3,-14.8%[38.3 µM],25.3%,12.6µM*,-0.8%
Cn1cccc1/C=N/n1c(-c2ccc(Cl)cc2Cl)n[nH]c1=S,?,2.6,-1.6%,2.8%,12.6µM*,?
N#CC1=C(N)C2=C(N3CCCCC3)CCCC2C1(C#N)C#N (configuration not stated),1.7%[10 µM],22.9,46.7%[38.3 µM],-8.8%,-1.0%,?
Cc1cc(C)cc(N(CC(=O)Nc2ccccc2-c2ccccc2)S(=O)(=O)c2ccccc2)c1,3.0%[10 µM],-14.0,0.4%,-14.3%,10µM*,-2.8%
CCc1cc(=O)oc2cc(C)cc(OCC(=O)C(C)(C)C)c12,-53.5%,/,2.2%,1.9%,/,?
Cc1ccc(C)n1-c1ccc(C(=O)Nc2ccccc2)cc1,-0.7%[10 µM],/,4.5%,?,15.8µM*,28.2µM*
SMILES,HTT cytoprotect,IMPase cell inh,IMPase Li inh,HTT aggregate,HPGD block,ALDH1A1 block
CCCOC(=O)c1c(N)sc2c1CCC2,-4.3%,?,-17.5%[38.3 µM],22.5%,-19.9%,28.2µM*
O=C(c1cc(-c2ccc(O)cc2)on1)N1CCc2ccccc2C1,-1.7%,4.3,5.9%[38.3 µM],-11.9%,12.6µM*,?
Cc1cccc(NC(=S)NNC(=O)Cc2ccccc2)c1,19.9%[10 µM],2.0,13.0%,13.3%,-18.5%,39.8µM*
Cc1sc2c3ccsc3ccc2[n+]1C,19.7%,/,9.2%,?,/,4.47µM*
CCC/C=C(\CCC)C(NS(=O)(=O)c1cccc2cccnc12)c1ccc(-c2ccccc2)cc1 (configuration not stated),-68.2%,/,-9.6%,/,-17.7%,-9.8%
COC(=O)Sc1nc(N2CCOCC2)c2c(c1C#N)CC(C)(C)OC2,-24.5%,-21.1,/,5.9%,/,14.1µM*
CCN1C(=O)c2cccc3c(NC(=O)c4ccc(OC)c(OC)c4)ccc1c23,1.0%[10 µM],?,52.5%[38.3 µM],6.0%,-6.1%,4.47µM*
CCOc1ccc(C(=O)NC(=S)Nc2ccc(N3CCCCC3)cc2)cc1[N+](=O)[O-],12.0%[10 µM],/,4.7%,28.2%,31.6µM*,11.2µM*
CCCCOC(=O)C1=C(C)Nc2nnnn2C1c1ccccc1Cl (configuration not stated),7.7%,2.1,20.1%[38.3 µM],-16.5%,-8.4%,0.447µM*
O=C(NNc1cccc(Cl)n1)Nc1ccccc1,9.3%,2.5,-2.5%[38.3 µM],8.6%,-11.8%,?
COc1ccc(Cc2nnc(SCC(=O)N3CCCC3)o2)cc1,?,/,11.1%,19.5%[9.22 µM],/,2.9%
COc1cccc(C(=O)NN2C(=O)C3C4C=CC(O4)C3C2=O)c1 (configuration not stated),-14.6%,5.1,14.9%[38.3 µM],-6.9%,1.8%,14.1µM*
Cc1ccccc1C1CC(=O)Nc2ccc3ccccc3c21 (configuration not stated),/,12.2,/,/,/,/
COc1ccc(C2NC(=O)c3sc(=S)n(-c4ccccc4)c3N2)cc1 (configuration not stated),2.3%,3.1,21.4%[38.3 µM],-10.4%,-18.9%,-6.3%
CC(=Nc1ccccc1)C1=C(O)CSC1=O,6.5%,6.0,2.9%[38.3 µM],4.0%[9.22 µM],-17.7%,25.1µM*
Cn1cc(-c2nc3cnc(N4CCOCC4)nc3n(CCC#N)c2=O)c2ccccc21,-9.1%,/,16.5%,/,/,13.9%
Oc1ccccc1-c1cc(C(F)(F)F)[nH]n1,-16.7%[10 µM],/,/,-23.5%[9.22 µM],/,/
S=c1[nH]nc(C2CCCCC2)n1/N=C/c1ccncc1,0.8%,/,-3.0%,0.224µM*,/,-7.7%
Cc1ccccc1Nc1nc(N)nc(CSc2n[nH]c(N)n2)n1,26.2%[10 µM],/,/,0.3%[9.22 µM],/,/

# Bioassay records (PubChem BioAssay)
